Experimental findings from article PMC4336329 (PLoS ONE, 2015) are described below.

Screen size: about 310,000 compounds; about 14,000 (4.5%) showed an effect of 50% or more. The effect is printed as a negative number. For the sample, strong results were picked, then their nearest neighbours and some compounds at random.
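Note: peak tail current of the secondary pulse compared with the same well before compound.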

For the test, the target named is human ether-à-go-go-related gene (hERG) potassium channel (human, UniProt Q12809). The test can be described thus: primary screen, population patch clamp on CHO cells stably expressing hERG; higher = less effect of the substance.
Sequence of human ether-à-go-go-related gene (hERG) potassium channel (Q12809 whole entry, looked up): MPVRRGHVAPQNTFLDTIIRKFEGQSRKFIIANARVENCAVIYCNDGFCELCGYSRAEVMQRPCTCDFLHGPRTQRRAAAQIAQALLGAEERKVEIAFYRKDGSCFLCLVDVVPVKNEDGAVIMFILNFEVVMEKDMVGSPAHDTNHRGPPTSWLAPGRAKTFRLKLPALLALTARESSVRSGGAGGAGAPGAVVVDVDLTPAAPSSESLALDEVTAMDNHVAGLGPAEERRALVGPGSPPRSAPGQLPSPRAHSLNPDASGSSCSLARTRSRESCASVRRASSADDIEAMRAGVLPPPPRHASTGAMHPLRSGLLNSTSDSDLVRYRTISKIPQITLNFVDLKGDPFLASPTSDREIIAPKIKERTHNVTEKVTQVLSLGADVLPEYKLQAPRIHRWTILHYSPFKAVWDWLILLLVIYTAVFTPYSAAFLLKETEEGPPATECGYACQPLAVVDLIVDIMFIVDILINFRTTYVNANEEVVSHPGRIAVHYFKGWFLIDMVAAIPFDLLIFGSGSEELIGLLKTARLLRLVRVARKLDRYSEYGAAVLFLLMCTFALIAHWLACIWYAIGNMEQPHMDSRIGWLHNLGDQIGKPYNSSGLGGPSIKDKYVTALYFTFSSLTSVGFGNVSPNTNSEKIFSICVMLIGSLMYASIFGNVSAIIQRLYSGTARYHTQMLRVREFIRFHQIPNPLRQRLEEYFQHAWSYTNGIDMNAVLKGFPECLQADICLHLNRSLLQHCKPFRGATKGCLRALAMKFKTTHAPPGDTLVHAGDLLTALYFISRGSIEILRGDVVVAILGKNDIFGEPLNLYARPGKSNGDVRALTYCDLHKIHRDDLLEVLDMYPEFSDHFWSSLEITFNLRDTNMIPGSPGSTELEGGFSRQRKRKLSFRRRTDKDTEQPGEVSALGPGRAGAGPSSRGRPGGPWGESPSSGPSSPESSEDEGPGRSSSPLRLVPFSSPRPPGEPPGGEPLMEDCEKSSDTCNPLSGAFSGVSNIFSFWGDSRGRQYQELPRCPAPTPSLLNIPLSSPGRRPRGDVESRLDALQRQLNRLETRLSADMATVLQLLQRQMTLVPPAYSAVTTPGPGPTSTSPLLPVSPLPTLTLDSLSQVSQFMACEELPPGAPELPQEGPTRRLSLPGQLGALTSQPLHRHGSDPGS
Regarding `Cc1cccn2c(=O)c3cc(C(=O)NCCN4CCOCC4)c(=N)n(CCN4CCOCC4)c3nc12`, the “hERG current change (%, negative = inhibition) at 10uM” value is recorded as 18.5%.

Take `CCOc1cc(CNc2ncc(-c3ccc(OC)cc3)n2C)ccc1O.O=C(O)C(=O)O`: the “hERG current change (%, negative = inhibition) at 10uM” value is listed as -48.3%.

In the case of `O=C(CCCOc1ccccc1)NCCc1ccccc1`, the “hERG current change (%, negative = inhibition) at 10uM” value was -3.36%.

Take `O=C(COC(=O)c1cccc(Br)c1)Nc1cccc2c1C(=O)c1ccccc1C2=O`: the “hERG current change (%, negative = inhibition) at 10uM” value is 4.56%.

As for `O=S(=O)(Nc1nc2ccccc2nc1Nc1ccc2c(c1)OCO2)c1ccc(F)cc1`, the “hERG current change (%, negative = inhibition) at 10uM” value is recorded as 24.5%.

As to `CCOC(=O)C1CCN(C(C)C(=O)c2c(C)[nH]c3cc(C)ccc23)CC1` (centres unmarked), the “hERG current change (%, negative = inhibition) at 10uM” value is given as -76.7%.

Regarding `CCOc1cccc(CNCCc2c(C)[nH]c3ccc(OC(F)(F)F)cc23)c1O.O=C(O)C(=O)O`, the “hERG current change (%, negative = inhibition) at 10uM” value is -51.9%.

For the compound `CC(C)COc1ccc(/C(=N/O)c2ccccc2)cc1`, the “hERG current change (%, negative = inhibition) at 10uM” value was 11%.

For `Cc1ccc(C)c(NC(=O)NCCN2CCCCC2)c1`, the “hERG current change (%, negative = inhibition) at 10uM” value was -15.1%.

On to `CC(=O)OCc1c(C(F)(F)F)nn(C)c1SCc1ccc(Cl)cc1`, for which the “hERG current change (%, negative = inhibition) at 10uM” value is recorded as 8.19%.

For the compound `CCOC(=O)C1CCCN(C(=S)Nc2cccc(Cl)c2)C1` (centres unmarked), the “hERG current change (%, negative = inhibition) at 10uM” value is reported as -5.74%.

For `COc1ccc(OCc2cc(C(=O)NCC(C)Oc3cccnc3)no2)c(Cl)c1` (centres unmarked), the “hERG current change (%, negative = inhibition) at 10uM” value is -52.6%.

Turning to `COc1ccc(CN2CCC(C(=O)N3CCCC(C)C3)CC2)cc1OC.O=C(O)C(=O)O` (centres unmarked), the “hERG current change (%, negative = inhibition) at 10uM” value is on record as -19.2%.

For `CCOC(=O)CNC(=O)N1CCCC(C(=O)c2ccc3c(c2)OCO3)C1` (centres unmarked), the “hERG current change (%, negative = inhibition) at 10uM” value turned out to be 11.1%.

As to `COc1cc(NC(=O)c2cccc(Br)c2)nc(OC)n1`, the “hERG current change (%, negative = inhibition) at 10uM” value is listed as 3.34%.

As for `Cc1cc(NCCC(C)C)n2nc(C)c(-c3ccccc3)c2n1`, the “hERG current change (%, negative = inhibition) at 10uM” value is on record as 1.03%.

Regarding `CCCCn1c(-c2cccnc2)nc2cc3[nH]c(=O)c(C(C)C)nc3cc21`, the “hERG current change (%, negative = inhibition) at 10uM” value is on record as -50.4%.

For the compound `COc1ccc(C(=O)N2CCN(C(=O)c3cc(OC)c(OC)c(OC)c3)CC2)cc1`, the “hERG current change (%, negative = inhibition) at 10uM” value is -17.4%.

On to `Cc1c(CCN)ccc2c1[nH]c1ccccc12`, for which the “hERG current change (%, negative = inhibition) at 10uM” value is reported as 0.0766%.

Take `Cc1nnsc1S(=O)c1ccc(Br)cc1` (centres unmarked): the “hERG current change (%, negative = inhibition) at 10uM” value is recorded as -1.16%.

On to `COc1ccc(CN(CC2CCC(C(=O)O)CC2)C(=S)Nc2cccc(C)c2)cc1` (centres unmarked), for which the “hERG current change (%, negative = inhibition) at 10uM” value is -2.44%.

Regarding `COc1ccc(NC(=O)O/N=C/c2ccccc2)cc1`, the “hERG current change (%, negative = inhibition) at 10uM” value is on record as -2.52%.

In the case of `CCOC(=O)C1=NNC2C(=O)N(CC)C(=O)C12` (centres unmarked), the “hERG current change (%, negative = inhibition) at 10uM” value is 9.23%.

`COc1cccc(N=Nc2c(N)[nH]n3c(=O)c4c(nc23)CCCC4)c1`: the “hERG current change (%, negative = inhibition) at 10uM” value came out at 12.2%.

Regarding `COc1ccc(CCNC(=O)COC(=O)c2cc(=O)c3ccccc3o2)cc1`, the “hERG current change (%, negative = inhibition) at 10uM” value turned out to be -1.09%.

As to `O=[N+]([O-])c1ccccc1S(=O)(=O)Nc1ccc(S(=O)(=O)N2CCOCC2)cc1`, the “hERG current change (%, negative = inhibition) at 10uM” value is 14.7%.

With `CN(CCC#N)C(=O)COC(=O)c1ccc(Cl)c(S(=O)(=O)N(C)c2ccccc2)c1`, the “hERG current change (%, negative = inhibition) at 10uM” value is -58.2%.

For the compound `O=C(NCCNC1CCC(c2ccccc2)CC1)c1ccc(F)cc1` (centres unmarked), the “hERG current change (%, negative = inhibition) at 10uM” value is given as -58.3%.

In the case of `CN(C)c1ccc(CN(Cc2ccco2)C(=O)c2ccco2)cc1`, the “hERG current change (%, negative = inhibition) at 10uM” value came to -30.1%.

As for `O=C(c1ccc(-c2ccccc2)cc1)C1CCCN(Cc2ccncc2)C1` (centres unmarked), the “hERG current change (%, negative = inhibition) at 10uM” value is -62.6%.

For `COc1ccc(CN2C(=O)c3cccnc3C2=O)cc1S(=O)(=O)N1CCOc2ccc(C)cc21`, the “hERG current change (%, negative = inhibition) at 10uM” value is on record as -11.6%.

For the compound `COc1cccc(-c2cc(C(=O)NC3CC3)c3ccccc3n2)c1`, the “hERG current change (%, negative = inhibition) at 10uM” value was -51.2%.

Regarding `CC(=O)O.CC1(C)CC(=O)C2=C(C1)NC1=C(C(=O)c3ccccc31)C2c1cc([N+](=O)[O-])ccc1O` (centres unmarked), the “hERG current change (%, negative = inhibition) at 10uM” value was -37.1%.

On to `Cc1cc(C(C)(C)C)ccc1OCCCCN1CCCC1`, for which the “hERG current change (%, negative = inhibition) at 10uM” value was -40%.

With `COc1ccc2cc(C3=CC(=O)C[C@H](c4ccc5c(c4)OCO5)C3)ccc2c1`, the “hERG current change (%, negative = inhibition) at 10uM” value stood at 17.3%.

As to `O=C(NCc1cccnc1)c1ccccc1-c1ccccc1`, the “hERG current change (%, negative = inhibition) at 10uM” value is given as -0.462%.

For the compound `Cc1ccc(Cn2c(N3CCCCCC3)nc3c2c(=O)[nH]c(=O)n3C)cc1`, the “hERG current change (%, negative = inhibition) at 10uM” value is recorded as 0.362%.

In the case of `COc1ccccc1/C=N/NC(=O)CC(=O)NCc1cccnc1`, the “hERG current change (%, negative = inhibition) at 10uM” value came to 7.63%.

With `CCN(CC)CCCNC(=O)Cn1nc(-c2ccccc2)ccc1=O`, the “hERG current change (%, negative = inhibition) at 10uM” value was -24.4%.

In the case of `O=C(NCc1ccco1)c1ccc(N2CCCC2=O)cc1`, the “hERG current change (%, negative = inhibition) at 10uM” value is recorded as 4.3%.

`CC(NC(=O)c1cccc(N(C)C)c1)c1ccc(-n2ccnc2)cc1` (centres unmarked): the “hERG current change (%, negative = inhibition) at 10uM” value is on record as -68.3%.

Take `CN(CCOc1ccc(F)cc1)Cc1ccccc1.O=C(O)C(=O)O`: the “hERG current change (%, negative = inhibition) at 10uM” value is recorded as -23.3%.

As for `CC(C)CN1CCC(=O)N(CCOc2ccccc2)CC1`, the “hERG current change (%, negative = inhibition) at 10uM” value is 13.1%.

Regarding `Cc1cc(O)c(N)c(C)c1Cl.Cl`, the “hERG current change (%, negative = inhibition) at 10uM” value is on record as -4.7%.

As for `Cc1ccc(CN2CCN(Cc3ccc4c(c3)OCCO4)CC2CCO)cc1` (centres unmarked), the “hERG current change (%, negative = inhibition) at 10uM” value was -39.8%.

For the compound `COc1cc(CNCc2ccccn2)ccc1OCC(=O)NC(C)(C)C.Cl`, the “hERG current change (%, negative = inhibition) at 10uM” value is 0.777%.

With `CC(C)C[C@@H](COc1ccccc1)N1CCN(CCc2ccccc2)CCC1=O`, the “hERG current change (%, negative = inhibition) at 10uM” value was -77.5%.
